This is an account of results in PubChem BioAssay (EPA / NIEHS).

For orientation: AC50 means the midpoint of the concentration-response curve, whichever way the signal moves.

Records with an inconclusive call do not appear. Activity calls are given as the source filed them. The calls were made as follows: active = hit-call score of the fitted dose curve at least 0.9, where 1 is the maximum; inconclusive = response in the unintended direction; inactive = score below 0.9.

Sequence of Bile acid receptor (Homo sapiens) (Q96RI1 whole entry, looked up, the tested form may be a part): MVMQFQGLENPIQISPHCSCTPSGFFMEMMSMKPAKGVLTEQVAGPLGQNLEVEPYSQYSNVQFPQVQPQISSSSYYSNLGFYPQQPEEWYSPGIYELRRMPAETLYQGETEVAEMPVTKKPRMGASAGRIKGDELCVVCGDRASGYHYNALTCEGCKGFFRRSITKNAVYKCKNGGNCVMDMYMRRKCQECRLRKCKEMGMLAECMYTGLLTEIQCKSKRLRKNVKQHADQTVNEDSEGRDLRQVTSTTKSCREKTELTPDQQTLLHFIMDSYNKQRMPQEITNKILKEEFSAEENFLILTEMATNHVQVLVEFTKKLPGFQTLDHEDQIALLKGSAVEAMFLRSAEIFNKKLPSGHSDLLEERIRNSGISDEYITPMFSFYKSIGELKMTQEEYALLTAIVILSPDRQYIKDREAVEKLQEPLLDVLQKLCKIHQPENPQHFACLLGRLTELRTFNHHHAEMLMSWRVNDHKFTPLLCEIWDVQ

This test concerns the target Bile acid receptor (Homo sapiens) (UniProt Q96RI1). In words: OT_FXR_FXRSRC1_0480: Odyssey Thera (OT) 8-hour HEK293T Protein-Complementation Assay for Farnesoid X receptor/SRC-1 Co-activator (AID 2283383). As for the experimental part:
OT_FXR_FXRSRC1_0480 is a cell-based assay that uses HEK293T, a human kidney cell line, with measurements taken at 8 hours after chemical dosing in a 384-well plate.OT_FXR_FXRSRC1_0480 is one of one assay component(s) measured or calculated from the OT_FXR_FXRSRC1_0480 assay. It is designed to make measurements of protein fragment complementation, a form of binding reporter, as detected with fluorescence intensity signals by Protein-fragment Complementation technology.Data from the assay component OT_FXR_FXRSRC1_0480 was analyzed into 1 assay endpoint. This assay endpoint, OT_FXR_FXRSRC1_0480, was analyzed in the positive analysis fitting direction relative to DMSO as the negative control and baseline of activity. Using a type of binding reporter, measures of receptor for gain-of-signal activity can be used to understand the binding at the pathway-level as they relate to the gene NR1H4. Furthermore, this assay endpoint can be referred to as a primary readout, because the performed assay has only produced 1 assay endpoint. To generalize the intended target to other relatable targets, this assay endpoint is annotated to the nuclear receptor intended target family, where the subfamily is non-steroidal.
Protein-fragment complementation assay, or PCA, is a method for the identification and quantification of protein-protein interactions. In the PCA, the proteins of interest ("bait" and "prey") are each covalently linked to fragments of a third protein (e.g. DHFR, which acts as a "reporter"). Interaction between the bait and the prey proteins brings the fragments of the reporter protein in close proximity to allow them to form a functional reporter protein whose activity can be measured.
`O=C(NC(=O)c1c(F)cccc1F)Nc1ccc(Oc2ccc(C(F)(F)F)cc2Cl)cc1F`: the AC50 was 56.3 µM (active). With `O=C(NCNC(=O)NC1C(=O)NC(=O)N1CO)NC1C(=O)NC(=O)N1CO` (stereo not given), the result was inactive. With `CC(Cc1ccc(C(C)(C)C)cc1)CN1C[C@@H](C)O[C@@H](C)C1` (stereo not given in full), the half-maximal activity concentration (AC50) is 11.3 µM (active). In the case of `Cc1cc(C)c(C2=C(OC(=O)CC(C)(C)C)C3(CCCC3)OC2=O)c(C)c1`, the call was inactive. On the same count and under the same terms, as for `CCOP(=O)(OCC)Oc1ccc([N+](=O)[O-])cc1`, the entry is “inactive”. Still for that read-out and setting: next, `Cc1ccc(C)c2ccccc12`: “inactive”; `COc1cc(OC)nc(Oc2cccc(Oc3nc(OC)cc(OC)n3)c2C(=O)O)n1`: “inactive”; `O=C1Nc2ccc(Cl)cc2C(c2ccccc2)=NC1O` (stereo not given): “inactive”. Still for that read-out and setting: next, `N#CCCCCC#N`: “inactive”; `c1ccc2c(c1)CCCC2`: “inactive”.
